Experimental data published in PubChem BioAssay (EPA / NIEHS).
Inconclusive results are not listed. Calls of active or inactive are those of the source. Rule for the calls, unless noted: active = hit-call score of the fitted dose curve at least 0.9, where 1 is the maximum; inactive = score below 0.9.

What was measured:
[1] = CCTE_Shafer_MEA_dev_firing_rate_mean: CCTE's Neural Network Formation Assay for Mean Firing Rate, Shafer Lab (AID 2284031);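 note: curve fitted for loss of firing so AC50 reflects decreased mean firing rate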
Procedure, shortened: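 Steps: seed rat cortical cells (1.5 x 10^5/well) with laminin on PEI-coated MEA; dose day 0; record DIV 5/7/9/12, full media and compound exchange after DIV 5 and 9 recordings; compute well-mean firing rate AUC.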

[2] = CCTE_Shafer_MEA_dev_per_burst_spike_percent: CCTE's Neural Network Formation Assay for Percent of Spikes in a Burst, Shafer Lab (AID 2284032);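 note: fitted as a decrease in burst spike percentage below DMSO baseline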
Procedure, shortened: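 Value is trapezoidal AUC over recordings on days 5, 7, 9 and 12 of the well-mean fraction of spikes falling in single-electrode bursts; rat cortical cultures exposed continuously from plating, treatment renewed DIV 5 and 9, fitted downward against DMSO.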

[3] = CCTE_Shafer_MEA_dev_active_electrodes_number: CCTE's Neural Network Formation Assay for Number of Active Electrodes, Shafer Lab (AID 2284040; active = hit-call score of the fitted dose curve at least 0.9, where 1 is the maximum;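 note: potency for loss of active electrodes versus DMSO so lower counts are hits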)
Procedure, shortened: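 Counts electrodes per well firing at least 5 spikes/min, recorded on days 5, 7, 9 and 12 in rat cortical cultures dosed continuously from plating (treatment refreshed DIV 5, 9). Value is the area under the curve over recordings, fitted downward relative to DMSO.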

[4] = CCTE_Shafer_MEA_dev_burst_rate: CCTE's Neural Network Formation Assay for Burst Rate, Shafer Lab (AID 2284042);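 note: potency for loss of burst rate below DMSO control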
Procedure, shortened: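 Rat primary cortical cultures on PEI/laminin MEA; compound from plating, re-dosed at DIV 5, 9 media change. Single-electrode bursts/recording length, well mean of active electrodes; AUC over DIV 5–12 recordings; loss-of-signal vs DMSO.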

[5] = CCTE_Shafer_MEA_dev_bursting_electrodes_number: CCTE's Neural Network Formation Assay for Number of Bursting Electrodes, Shafer Lab (AID 2284043; active = hit-call score of the fitted dose curve at least 0.9, where 1 is the maximum;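 note: potency is for loss of bursting electrodes relative to DMSO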)
Procedure, shortened: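 Number of electrodes reaching ≥1 burst every 2 min was recorded at DIV 5, 7, 9 and 12 and collapsed as trapezoidal area under the curve. Cultures were rat cortical neurons on MEA plates, dosed continuously from plating with medium and treatment refreshed on DIV 5 and 9.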

[6] = CCTE_Shafer_MEA_dev_per_burst_interspike_interval: CCTE's Neural Network Formation Assay for Burst Interspike Interval, Shafer Lab (AID 2284044);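 note: potency for a decrease of within-burst interspike interval below DMSO level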
Procedure, shortened: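 Spontaneous activity of maturing rat cortical networks is recorded on DIV 5, 7, 9 and 12 under chronic compound exposure beginning at plating. Endpoint: burst interspike interval well-mean, collapsed into trapezoidal AUC and fitted in the negative direction relative to DMSO.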

[7] = CCTE_Shafer_MEA_dev_burst_duration_mean: CCTE's Neural Network Formation Assay for Mean Burst Duration, Shafer Lab (AID 2284045);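 note: curve fitted for loss meaning shorter burst duration than DMSO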
Procedure, shortened: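 Mean single-electrode burst duration (first to last spike), averaged over bursting electrodes per well, then integrated as area-under-curve across recordings at days 5, 7, 9 and 12. Rat cortical cultures on MEAs, compound present from plating, refreshed at feeds.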

[8] = CCTE_Shafer_MEA_dev_interburst_interval_mean: CCTE's Neural Network Formation Assay for Mean Interburst Interval, Shafer Lab (AID 2284046);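 note: well-mean interburst interval of bursting electrodes as AUC over four recording days; curve fitted for decrease in interburst interval relative to DMSO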
Procedure, shortened: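 Rat cortical neurons, 1.5 x 10^5 cells/well, 48-well MEA; compound from day 0 through DIV 12, media and treatment renewed DIV 5/9. Recordings DIV 5, 7, 9, 12; well-mean interburst interval → trapezoidal AUC, loss direction vs DMSO.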

[9] = CCTE_Shafer_MEA_dev_inter_network_spike_interval_mean: CCTE's Neural Network Formation Assay for Mean Inter-network Spike Interval, Shafer Lab (AID 2284047);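 note: potency for a decrease in mean inter-network spike interval below DMSO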
Procedure, shortened: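 Primary rat cortical neurons on PEI-coated 48-well MEAs (16 electrodes/well) were exposed from plating day 0 to DIV 12, with dosing renewed at DIV 5 and 9. Recordings at DIV 5, 7, 9, 12 were collapsed by trapezoidal AUC, loss-of-signal fit vs DMSO.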

[10] = CCTE_Shafer_MEA_dev_network_spike_peak: CCTE's Neural Network Formation Assay for Mean Number of Electrodes in Network Spike, Shafer Lab (AID 2284049);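 note: fitted for loss of signal meaning fewer electrodes in network spikes than DMSO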
Procedure, shortened: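 Rat cortical primary culture, 1.5 x 10^5 cells/well, 48-well MEA (16 electrodes/well). Dosing day 0 through DIV 12, full media/compound exchange DIV 5, 9. AxIS adaptive spike detection; AUC over days 5/7/9/12; loss-of-signal vs DMSO.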

[11] = CCTE_Shafer_MEA_dev_spike_duration_mean: CCTE's Neural Network Formation Assay for Mean Spike Duration, Shafer Lab (AID 2284051);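 note: mean network spike duration pooled as area under curve over DIV 5 to 12 recordings; potency for a decrease in mean network spike duration versus DMSO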
Procedure, shortened: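 Rat cortical primary cultures, 48-well MEA (16 electrodes/well); compound from plating, renewed DIV 5, 9. Network spike duration (AxIS adaptive detector) recorded DIV 5/7/9/12, combined as trapezoidal AUC; loss direction vs DMSO.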

[12] = CCTE_Shafer_MEA_dev_network_spike_duration_std: CCTE's Neural Network Formation Assay for Standard Deviation of Network Spike Duration, Shafer Lab (AID 2284052);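 note: hits are decreases in network spike duration SD versus DMSO vehicle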
Procedure, shortened: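 Rat cortical cultures, 1.5 x 10^5 cells/well, exposed continuously from plating to DIV 12 with media/compound renewal at DIV 5, 9. Spontaneous activity recorded DIV 5/7/9/12, AxIS adaptive spike detector; AUC across days; negative direction vs DMSO.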

[13] = CCTE_Shafer_MEA_dev_per_network_spike_spike_number_mean: CCTE's Neural Network Formation Assay for Mean Number of Spikes in a Network Spike, Shafer Lab (AID 2284053);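 note: fitted as decrease in spikes per network spike relative to DMSO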
Procedure, shortened: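 Rat cortical primary cultures on 48-well MEA; compound from day 0, re-dosed with full media change DIV 5, 9. Recorded DIV 5, 7, 9, 12; spikes in 0.05 s window at network-spike peak ÷ total network spikes; AUC; loss vs DMSO.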

[14] = CCTE_Shafer_MEA_dev_per_network_spike_spike_percent: CCTE's Neural Network Formation Assay for Percent of Spikes in a Network Spike, Shafer Lab (AID 2284054)
Procedure, shortened: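 Metric: fraction of spikes falling in a 0.05 s window at network-spike peaks. Recordings were made on days 5, 7, 9 and 12 and collapsed by trapezoidal AUC. Cultures were rat cortical neurons on MEA plates, dosed continuously from plating, re-dosed at media changes.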

[15] = CCTE_Shafer_MEA_dev_LDH: CCTE's Lactate Dehydrogenase Assay for Cytotoxicity in the Neural Network Formation Assay, Shafer Lab (AID 2284068; active = hit-call score of the fitted dose curve at least 0.9, where 1 is the maximum;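 note: exposure for twelve days from plating with re-dosing on DIV 5 and 9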)
Procedure, shortened: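 Rat cortical primary neurons, MEA culture; dosing day 0–12, full medium plus compound exchange DIV 5, 9. Read-out: LDH enzyme activity, spectrophotometric. DMSO = negative control/baseline; signal loss → cytotoxicity.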

[16] = CCTE_Shafer_MEA_dev_AB: CCTE's Alamar Blue Assay for Cytotoxicity in the Neural Network Formation Assay, Shafer Lab (AID 2284083; active = hit-call score of the fitted dose curve at least 0.9, where 1 is the maximum;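 note: resazurin reduction fluorescence as viability of cultured neurons; twelve days of exposure from plating with re-dosing on DIV 5 and 9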)
Procedure, shortened: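 Rat cortical primary cultures, 1.5 x 10^5 cells/well on MEA; continuous compound exposure over 12 days of network development, re-dosed with full medium change DIV 5 and 9. Alamar Blue fluorescence; loss of signal = cytotoxicity vs DMSO baseline.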

[17] = CCTE_Shafer_MEA_dev_mutual_information_norm: CCTE's Neural Network Formation Assay for Mutual Information Normalization, Shafer Lab (AID 2284091);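 note: mutual information between electrodes summarised as area under curve across four recording days; potency is for a decrease in mutual information relative to DMSO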
Procedure, shortened: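 Shared information across electrodes, tracked on days 5, 7, 9 and 12 of network development and collapsed as trapezoidal area under the curve. Rat cortical cultures were treated continuously from plating, with treatment renewed at feeds on DIV 5 and 9; DMSO baseline, negative-direction fit.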

[18] = CCTE_Shafer_MEA_dev_correlation_coefficient_mean: CCTE's Neural Network Formation Assay for Mean Correlation Coefficient, Shafer Lab (AID 2284093);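 note: well mean pairwise spike train correlation integrated as AUC over recording days 5 to 12; potency fitted for loss of correlation relative to DMSO vehicle wells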
Procedure, shortened: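 Rat cortical cultures, 1.5 x 10^5 cells/well, dosed from day 0 for 12 days. Spontaneous spikes recorded DIV 5/7/9/12; electrode-pair correlation coefficients averaged, AUC taken. Fit in loss direction vs DMSO.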

[19] = CCTE_Mundy_HCI_Cortical_Synap_Neur_Matur_NeuriteSpotCountPerNeuriteLength: CCTE's Synaptogenesis and Neurite Maturation Assay in rat cortical cells for Neurite Spot Count per Neurite Length, Mundy Lab (AID 2284210)
Procedure, shortened: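 Synaptophysin spots per unit neurite length, measured by automated imaging of MAP2/synaptophysin/Hoechst-stained neurons. Cultures from rat cortex received chemical at DIV 7 with media change through DIV 12; glial growth arrested by AraC at DIV 5; DMSO baseline.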

[20] = CCTE_Mundy_HCI_Cortical_NOG_NeuriteLength: CCTE's Neurite Outgrowth Assay in rat cortical cells for Neurite Length, Mundy Lab (AID 2284213);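 note: neurites imaged about 48 to 50 h after chemical exposure began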
Procedure, shortened: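 First, rat primary cortical cells were plated and, 2 h later, given test chemical as a 1/10 dilution. Finally, βIII-tubulin immunostaining enabled automated imaging of neurite length.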

[21] = CCTE_Mundy_HCI_Cortical_Synap_Neur_Matur_NeuriteLength: CCTE's Synaptogenesis and Neurite Maturation Assay in rat cortical cells for Neurite Length, Mundy Lab (AID 2284214)
Procedure, shortened: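 Cultures of rat primary cortical cells received chemical at DIV 7 and were fixed at DIV 12, after glial arrest with AraC at DIV 5. Neurite length was measured by automated imaging of MAP2 immunofluorescence.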

[22] = CCTE_Mundy_HCI_Cortical_Synap_Neur_Matur_NeuriteSpotCountPerNeuron: CCTE's Synaptogenesis and Neurite Maturation Assay in rat cortical cells for Neurite Spot Count per Neuron Count, Mundy Lab (AID 2284215)
Procedure, shortened: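 Developing rat cortical neurons, with glia suppressed by AraC, are exposed to chemicals from DIV 7 to DIV 12. Automated fluorescence imaging of MAP2-labelled neurites and synaptophysin puncta yields a count per neuron, normalised against DMSO wells.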

[23] = CCTE_Mundy_HCI_Cortical_Synap_Neur_Matur_SynapseCount: CCTE's Synaptogenesis and Neurite Maturation Assay in rat cortical cells for Synapse Count, Mundy Lab (AID 2284218)
Procedure, shortened: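 Cells were plated, allowed 2 hr to attach, treated with AraC at DIV 5, then exposed to chemicals from DIV 7 until DIV 12. After fixation and MAP2/synaptophysin immunolabelling, synapses per neuron were quantified by automated imaging against DMSO.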

[24] = CCTE_Mundy_HCI_hN2_NOG_NeuriteCount: CCTE's Neurite Outgrowth Assay in human hN2 cells for Neurite Count, Mundy Lab (AID 2284219; active = hit-call score of the fitted dose curve at least 0.9, where 1 is the maximum)
Procedure, shortened: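 In this morphology assay, hNP1-derived neurons received test chemical 2 h post-plating and were fixed two days later in warm paraformaldehyde/sucrose containing Hoechst 33342. Neurites, labelled by rabbit anti-βIII-tubulin (1:800) and Alexa Fluor-488 (1:500), were counted automatically.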

[25] = CCTE_Mundy_HCI_hN2_NOG_NeuriteLength: CCTE's Neurite Outgrowth Assay in human hN2 cells for Neurite Length, Mundy Lab (AID 2284220; active = hit-call score of the fitted dose curve at least 0.9, where 1 is the maximum)
Procedure, shortened: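 Plate hNP1-derived neurons, then add chemical 2 h later as a 1/10 dilution. Stain with anti-βIII-tubulin then Alexa Fluor-488 secondary, and image automatically to measure neurite length.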

[26] = CCTE_Mundy_HCI_hN2_NOG_NeuronCount: CCTE's Neurite Outgrowth Assay in human hN2 cells for Neuron Count, Mundy Lab (AID 2284221; active = hit-call score of the fitted dose curve at least 0.9, where 1 is the maximum)
Procedure, shortened: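 Read-out is the number of betaIII-tubulin-positive neurons imaged by automated high-content analysis, with DMSO as negative control.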

[27] = CCTE_Mundy_HCI_Cortical_Synap_Neur_Matur_CellBodySpotCount: CCTE's Synaptogenesis and Neurite Maturation Assay in rat cortical cells for Cell Body Spot Count, Mundy Lab (AID 2284223)
Procedure, shortened: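 Chemicals were applied to AraC-treated rat primary cortical cells at DIV 7 and measured at DIV 12. Fixed cells were labelled for MAP2, synaptophysin and nuclei, and high-content imaging gave cell body synaptophysin spot counts per neuron relative to DMSO.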

[28] = CCTE_Mundy_HCI_hNP1_Pro_ResponderAvgInten: CCTE's Proliferation Assay in human neuroprogenitor cells, Mundy Lab (AID 2284224; active = hit-call score of the fitted dose curve at least 0.9, where 1 is the maximum;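 note: human neural progenitor cells hNP1 derived from WA09 embryonic stem cells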)
Procedure, shortened: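 Proliferation was scored as BrdU labelling intensity in human neural progenitors derived from WA09 embryonic cells, measured 26.25 hours after chemical dosing. Activity was fitted relative to DMSO.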

[29] = CCTE_Mundy_HCI_Cortical_NOG_NeuronCount: CCTE's Neurite Outgrowth Assay in rat cortical cells for Neuron Count, Mundy Lab (AID 2284236; active = hit-call score of the fitted dose curve at least 0.9, where 1 is the maximum;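 note: neurons counted by imaging betaIII-tubulin and Hoechst stained cortical cells; cells exposed to compound for about 48 hours before fixation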)
Procedure, shortened: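 Read-out: neuron number by high-content imaging of betaIII-tubulin (Alexa Fluor-488) and Hoechst-labelled rat primary cortical cells.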

[30] = CCTE_Mundy_HCI_hNP1_Casp3_7: CCTE's Caspase-Glo 3/7 Assay in human neuroprogenitor cells for Apoptosis, Mundy Lab (AID 2284240)
Procedure, shortened: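 Apoptosis is scored by activated caspase-3/7 luminescence in WA09-derived neural progenitor cells, measured 26.5 h after chemical dosing. Values represent gain of signal relative to DMSO vehicle.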

[31] = CCTE_Mundy_HCI_Cortical_Synap_Neur_Matur_NeuronCount: CCTE's Synaptogenesis and Neurite Maturation Assay in rat cortical cells for Neuron Count, Mundy Lab (AID 2284242; active = hit-call score of the fitted dose curve at least 0.9, where 1 is the maximum;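 note: neuron number from Hoechst nuclei and MAP2 staining by high-content imaging; hits reduce neuron count versus DMSO baseline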)
Procedure, shortened: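 Cortical cells from rat are plated, treated with AraC at DIV 5, and exposed to test chemicals with a media change at DIV 7. At DIV 12 they are fixed and immunostained (MAP2, synaptophysin), and imaged neuron counts are compared against DMSO controls.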

Measured: AC50

O.O.O.O.O.[Cd+2].[Cd+2].[Cl-].[Cl-].[Cl-].[Cl-]
active: [1] 227 nM | [2] 316 nM | [3] 362 nM | [4] 188 nM | [5] 300 nM | [6] 812 nM | [7] 375 nM | [8] 863 nM | [9] 38.4 nM | [10] 372 nM | [11] 295 nM | [12] 181 nM | [13] 226 nM | [14] 228 nM | [15] 499 nM | [16] 458 nM | [17] 135 nM | [18] 246 nM | [19] 4370 nM | [20] 30800 nM | [21] 1840 nM | [22] 1620 nM | [23] 1670 nM | [24] 30000 nM | [25] 31600 nM | [26] 14100 nM | [29] 76600 nM | [30] 50000 nM | [31] 1240 nM
inactive: [27] | [28]
